Assay results reported in ChEMBL document CHEMBL1961873, “Compounds: GSK PKIS; Assays: Nanosyn kinase panel” (2012).

Experiments:
[1] = target: T1, Inhibitor of nuclear factor kappa-B kinase subunit epsilon (Homo sapiens) (UniProt Q14164); settings: at 1 µM;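 also: reported values are averaged percent inhibition figures against human IKKε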
T1 sequence (whole entry): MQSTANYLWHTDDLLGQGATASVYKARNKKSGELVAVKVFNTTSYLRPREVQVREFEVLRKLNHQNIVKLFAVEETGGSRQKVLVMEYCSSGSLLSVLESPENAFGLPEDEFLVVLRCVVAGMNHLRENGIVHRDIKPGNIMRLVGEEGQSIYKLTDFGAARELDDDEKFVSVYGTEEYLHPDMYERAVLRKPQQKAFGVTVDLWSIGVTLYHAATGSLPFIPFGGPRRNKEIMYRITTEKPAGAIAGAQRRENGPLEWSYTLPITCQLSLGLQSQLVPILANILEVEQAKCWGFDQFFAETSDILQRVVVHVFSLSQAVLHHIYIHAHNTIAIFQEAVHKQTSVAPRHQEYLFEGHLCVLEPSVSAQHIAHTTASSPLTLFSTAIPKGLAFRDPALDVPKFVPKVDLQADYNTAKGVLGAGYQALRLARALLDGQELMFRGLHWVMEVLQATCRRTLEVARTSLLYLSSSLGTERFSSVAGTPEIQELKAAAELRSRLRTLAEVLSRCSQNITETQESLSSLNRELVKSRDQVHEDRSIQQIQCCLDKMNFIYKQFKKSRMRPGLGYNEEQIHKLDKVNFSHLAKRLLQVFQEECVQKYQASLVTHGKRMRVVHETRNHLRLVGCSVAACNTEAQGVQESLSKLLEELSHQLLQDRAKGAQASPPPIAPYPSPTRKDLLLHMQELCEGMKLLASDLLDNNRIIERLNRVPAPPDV

[2] = target: T2, Serine/threonine-protein kinase Nek1 (Homo sapiens) (UniProt Q96PY6); settings: at 0.1 µM
T2 sequence (whole entry): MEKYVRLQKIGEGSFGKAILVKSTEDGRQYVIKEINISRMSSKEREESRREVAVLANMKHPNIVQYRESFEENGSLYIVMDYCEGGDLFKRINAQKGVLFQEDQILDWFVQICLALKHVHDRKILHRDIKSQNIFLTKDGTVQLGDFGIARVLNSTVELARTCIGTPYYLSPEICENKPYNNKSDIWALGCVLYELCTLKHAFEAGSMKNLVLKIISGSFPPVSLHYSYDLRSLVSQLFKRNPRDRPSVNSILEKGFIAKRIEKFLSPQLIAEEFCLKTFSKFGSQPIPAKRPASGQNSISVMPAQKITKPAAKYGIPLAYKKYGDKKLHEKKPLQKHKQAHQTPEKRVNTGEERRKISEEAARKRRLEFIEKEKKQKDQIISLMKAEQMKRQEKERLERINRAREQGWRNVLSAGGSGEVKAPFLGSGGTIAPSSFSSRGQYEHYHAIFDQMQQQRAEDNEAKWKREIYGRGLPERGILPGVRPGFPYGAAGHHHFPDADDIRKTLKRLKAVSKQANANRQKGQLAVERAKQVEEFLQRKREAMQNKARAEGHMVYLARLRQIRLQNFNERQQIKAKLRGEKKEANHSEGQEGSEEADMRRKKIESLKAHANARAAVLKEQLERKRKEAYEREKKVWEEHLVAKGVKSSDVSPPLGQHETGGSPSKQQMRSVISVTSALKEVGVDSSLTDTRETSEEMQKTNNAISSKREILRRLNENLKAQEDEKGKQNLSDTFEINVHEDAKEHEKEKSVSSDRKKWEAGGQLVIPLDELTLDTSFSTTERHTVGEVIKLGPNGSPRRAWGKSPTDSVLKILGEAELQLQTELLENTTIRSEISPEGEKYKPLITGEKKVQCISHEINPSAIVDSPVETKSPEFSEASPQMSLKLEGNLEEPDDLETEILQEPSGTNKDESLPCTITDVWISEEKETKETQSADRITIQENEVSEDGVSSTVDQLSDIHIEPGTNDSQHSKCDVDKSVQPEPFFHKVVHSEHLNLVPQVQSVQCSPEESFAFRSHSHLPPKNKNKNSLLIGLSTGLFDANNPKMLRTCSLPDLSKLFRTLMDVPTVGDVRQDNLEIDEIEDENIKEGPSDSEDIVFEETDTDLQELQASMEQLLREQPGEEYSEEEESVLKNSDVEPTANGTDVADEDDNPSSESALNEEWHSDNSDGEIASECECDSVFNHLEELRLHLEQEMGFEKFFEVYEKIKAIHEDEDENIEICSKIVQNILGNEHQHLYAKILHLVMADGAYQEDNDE

[3] = target: T2, Serine/threonine-protein kinase Nek1 (Homo sapiens); settings: at 1 µM
[4] = target: T3, Serine/threonine-protein kinase Nek2 (Homo sapiens) (UniProt P51955); settings: at 0.1 µM
T3 sequence (whole entry): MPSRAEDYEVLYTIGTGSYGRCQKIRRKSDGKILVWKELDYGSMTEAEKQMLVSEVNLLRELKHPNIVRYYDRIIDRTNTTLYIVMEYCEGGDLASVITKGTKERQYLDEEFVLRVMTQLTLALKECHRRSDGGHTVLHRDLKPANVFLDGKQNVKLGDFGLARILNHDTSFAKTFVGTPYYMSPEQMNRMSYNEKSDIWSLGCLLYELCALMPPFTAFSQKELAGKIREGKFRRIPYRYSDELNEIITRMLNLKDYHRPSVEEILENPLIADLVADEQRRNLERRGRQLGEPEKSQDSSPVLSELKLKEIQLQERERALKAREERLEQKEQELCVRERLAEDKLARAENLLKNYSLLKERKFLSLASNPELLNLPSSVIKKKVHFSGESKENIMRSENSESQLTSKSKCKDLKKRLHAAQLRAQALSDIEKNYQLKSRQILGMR

[5] = target: T3, Serine/threonine-protein kinase Nek2 (Homo sapiens); settings: at 1 µM
[6] = target: Serine/threonine-protein kinase Nek6 (Homo sapiens) (UniProt Q9HC98); settings: at 0.1 µM
Chain of Serine/threonine-protein kinase Nek6 (Homo sapiens) (Q9HC98 whole entry): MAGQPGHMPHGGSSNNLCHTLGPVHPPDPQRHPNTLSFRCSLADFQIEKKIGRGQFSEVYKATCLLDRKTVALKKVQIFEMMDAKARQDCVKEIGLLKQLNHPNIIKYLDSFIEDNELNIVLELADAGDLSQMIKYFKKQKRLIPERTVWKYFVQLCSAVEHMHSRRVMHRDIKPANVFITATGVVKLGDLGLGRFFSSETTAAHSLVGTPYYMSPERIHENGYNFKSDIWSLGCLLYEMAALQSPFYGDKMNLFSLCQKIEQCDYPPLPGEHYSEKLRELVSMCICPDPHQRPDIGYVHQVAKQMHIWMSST

[7] = target: Serine/threonine-protein kinase Nek6 (Homo sapiens) (UniProt Q9HC98); settings: at 1 µM
[8] = target: Serine/threonine-protein kinase Nek7 (Homo sapiens) (UniProt Q8TDX7); settings: at 0.1 µM
Chain of Serine/threonine-protein kinase Nek7 (Homo sapiens) (Q8TDX7 whole entry, looked up): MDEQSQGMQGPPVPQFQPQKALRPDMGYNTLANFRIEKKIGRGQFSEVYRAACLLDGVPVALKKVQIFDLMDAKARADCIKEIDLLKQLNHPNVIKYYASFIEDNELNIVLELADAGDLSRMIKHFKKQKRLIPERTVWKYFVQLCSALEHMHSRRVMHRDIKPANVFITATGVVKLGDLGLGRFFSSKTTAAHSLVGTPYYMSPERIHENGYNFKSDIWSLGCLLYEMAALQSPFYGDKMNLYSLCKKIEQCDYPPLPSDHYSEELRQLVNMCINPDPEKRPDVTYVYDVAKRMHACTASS

[9] = target: Serine/threonine-protein kinase Nek7 (Homo sapiens) (UniProt Q8TDX7); settings: at 1 µM
[10] = target: T4, Serine/threonine-protein kinase Nek9 (Homo sapiens) (UniProt Q8TD19); settings: at 0.1 µM
T4 sequence (whole entry): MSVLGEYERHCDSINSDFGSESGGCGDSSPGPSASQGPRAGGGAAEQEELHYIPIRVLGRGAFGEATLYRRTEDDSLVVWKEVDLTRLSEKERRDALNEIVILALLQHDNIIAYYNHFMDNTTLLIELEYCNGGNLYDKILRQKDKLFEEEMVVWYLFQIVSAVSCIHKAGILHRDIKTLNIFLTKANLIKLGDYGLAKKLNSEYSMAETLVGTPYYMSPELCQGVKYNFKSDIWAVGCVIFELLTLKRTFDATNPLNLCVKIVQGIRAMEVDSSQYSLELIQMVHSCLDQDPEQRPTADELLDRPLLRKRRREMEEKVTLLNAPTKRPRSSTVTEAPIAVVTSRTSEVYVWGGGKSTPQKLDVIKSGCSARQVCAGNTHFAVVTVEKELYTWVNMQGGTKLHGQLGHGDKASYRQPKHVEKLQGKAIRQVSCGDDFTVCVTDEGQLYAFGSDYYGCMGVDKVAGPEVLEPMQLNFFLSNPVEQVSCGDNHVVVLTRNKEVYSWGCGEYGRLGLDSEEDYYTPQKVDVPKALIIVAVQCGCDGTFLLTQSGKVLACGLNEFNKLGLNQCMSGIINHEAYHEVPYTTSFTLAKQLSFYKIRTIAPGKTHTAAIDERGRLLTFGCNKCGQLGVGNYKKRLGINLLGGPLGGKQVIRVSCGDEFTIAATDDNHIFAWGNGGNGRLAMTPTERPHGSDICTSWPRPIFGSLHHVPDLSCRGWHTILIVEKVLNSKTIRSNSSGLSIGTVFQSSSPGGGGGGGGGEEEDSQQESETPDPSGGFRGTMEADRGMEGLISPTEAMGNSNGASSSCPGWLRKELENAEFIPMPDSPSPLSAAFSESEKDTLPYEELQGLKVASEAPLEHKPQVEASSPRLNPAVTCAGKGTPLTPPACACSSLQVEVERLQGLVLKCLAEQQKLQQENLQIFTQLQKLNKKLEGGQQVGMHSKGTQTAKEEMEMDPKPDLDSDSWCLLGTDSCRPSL

[11] = target: T4, Serine/threonine-protein kinase Nek9 (Homo sapiens); settings: at 1 µM
[12] = target: Serine/threonine-protein kinase PLK1 (Homo sapiens) (UniProt P53350); settings: at 0.1 µM
Chain of Serine/threonine-protein kinase PLK1 (Homo sapiens) (P53350 whole entry): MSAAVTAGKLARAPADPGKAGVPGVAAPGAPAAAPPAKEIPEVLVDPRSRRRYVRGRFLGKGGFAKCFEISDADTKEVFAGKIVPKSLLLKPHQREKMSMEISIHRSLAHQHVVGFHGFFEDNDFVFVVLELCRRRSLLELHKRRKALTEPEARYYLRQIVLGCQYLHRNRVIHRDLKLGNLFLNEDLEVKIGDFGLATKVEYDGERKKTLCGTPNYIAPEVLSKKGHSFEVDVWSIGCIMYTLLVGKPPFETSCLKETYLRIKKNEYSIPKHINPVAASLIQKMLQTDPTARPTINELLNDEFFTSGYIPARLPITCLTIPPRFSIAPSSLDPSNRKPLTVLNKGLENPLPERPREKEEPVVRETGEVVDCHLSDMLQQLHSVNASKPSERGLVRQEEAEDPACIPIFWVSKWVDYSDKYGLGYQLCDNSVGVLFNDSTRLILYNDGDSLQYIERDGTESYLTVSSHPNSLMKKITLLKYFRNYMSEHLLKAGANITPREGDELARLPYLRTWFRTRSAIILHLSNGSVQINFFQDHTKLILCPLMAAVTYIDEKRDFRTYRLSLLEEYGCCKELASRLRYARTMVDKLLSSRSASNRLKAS

[13] = target: Serine/threonine-protein kinase PLK1 (Homo sapiens) (UniProt P53350); settings: at 1 µM
[14] = target: T5, Dual specificity protein kinase TTK (Homo sapiens) (UniProt P33981); settings: at 0.1 µM
T5 sequence (whole entry): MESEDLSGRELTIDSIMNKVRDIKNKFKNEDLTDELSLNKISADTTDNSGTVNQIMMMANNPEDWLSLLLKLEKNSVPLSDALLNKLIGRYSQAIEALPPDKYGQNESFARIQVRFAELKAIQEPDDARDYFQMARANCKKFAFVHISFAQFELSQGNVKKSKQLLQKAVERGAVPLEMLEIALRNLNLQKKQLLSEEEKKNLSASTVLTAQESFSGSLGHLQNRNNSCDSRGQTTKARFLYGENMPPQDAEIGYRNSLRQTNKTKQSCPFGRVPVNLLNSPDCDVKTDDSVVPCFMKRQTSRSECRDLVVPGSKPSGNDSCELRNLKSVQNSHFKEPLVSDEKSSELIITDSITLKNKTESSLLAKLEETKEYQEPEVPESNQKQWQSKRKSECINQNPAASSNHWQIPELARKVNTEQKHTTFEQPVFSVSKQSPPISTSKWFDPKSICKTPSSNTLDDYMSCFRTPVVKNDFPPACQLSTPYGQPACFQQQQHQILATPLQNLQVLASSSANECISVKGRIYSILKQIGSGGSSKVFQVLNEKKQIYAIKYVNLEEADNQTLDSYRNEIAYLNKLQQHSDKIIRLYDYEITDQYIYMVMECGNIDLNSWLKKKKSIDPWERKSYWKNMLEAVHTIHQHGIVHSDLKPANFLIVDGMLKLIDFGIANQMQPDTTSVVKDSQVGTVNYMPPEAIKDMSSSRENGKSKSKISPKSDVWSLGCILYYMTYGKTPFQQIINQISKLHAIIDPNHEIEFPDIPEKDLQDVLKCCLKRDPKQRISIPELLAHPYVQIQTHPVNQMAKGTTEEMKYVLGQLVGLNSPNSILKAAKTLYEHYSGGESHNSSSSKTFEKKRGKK

[15] = tested on: T6, Receptor-type tyrosine-protein kinase FLT3 (Homo sapiens), P36888 [D835Y]; settings: at 1 µM
T6 sequence (whole entry): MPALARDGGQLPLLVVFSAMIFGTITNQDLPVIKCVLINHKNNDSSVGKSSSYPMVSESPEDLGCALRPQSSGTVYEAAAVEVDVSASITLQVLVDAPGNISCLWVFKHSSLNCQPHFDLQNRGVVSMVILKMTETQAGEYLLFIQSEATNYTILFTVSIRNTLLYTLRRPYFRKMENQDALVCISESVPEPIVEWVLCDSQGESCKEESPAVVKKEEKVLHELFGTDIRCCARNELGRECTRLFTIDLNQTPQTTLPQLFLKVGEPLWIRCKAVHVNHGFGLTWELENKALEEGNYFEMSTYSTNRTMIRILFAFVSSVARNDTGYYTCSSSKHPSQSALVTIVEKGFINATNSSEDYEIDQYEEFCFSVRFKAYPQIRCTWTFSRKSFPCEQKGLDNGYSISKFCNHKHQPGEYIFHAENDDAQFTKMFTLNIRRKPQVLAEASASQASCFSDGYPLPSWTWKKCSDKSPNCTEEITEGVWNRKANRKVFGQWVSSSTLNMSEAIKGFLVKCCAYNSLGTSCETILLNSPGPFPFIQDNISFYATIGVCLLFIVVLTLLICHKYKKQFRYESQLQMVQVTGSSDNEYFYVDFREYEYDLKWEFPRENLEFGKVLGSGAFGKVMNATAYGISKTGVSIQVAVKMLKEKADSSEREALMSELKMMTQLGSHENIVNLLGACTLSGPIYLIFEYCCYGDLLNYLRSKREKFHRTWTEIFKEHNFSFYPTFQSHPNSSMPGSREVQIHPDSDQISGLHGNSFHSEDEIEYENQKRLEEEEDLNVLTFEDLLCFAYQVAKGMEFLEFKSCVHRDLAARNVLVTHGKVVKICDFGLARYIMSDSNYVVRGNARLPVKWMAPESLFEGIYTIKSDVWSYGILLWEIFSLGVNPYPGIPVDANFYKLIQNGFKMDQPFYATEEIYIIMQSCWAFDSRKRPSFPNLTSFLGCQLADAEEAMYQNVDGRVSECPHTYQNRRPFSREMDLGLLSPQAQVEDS

[16] = target: Vascular endothelial growth factor receptor 3 (Homo sapiens) (UniProt P35916); settings: at 0.1 µM
Chain of Vascular endothelial growth factor receptor 3 (Homo sapiens) (P35916 whole entry): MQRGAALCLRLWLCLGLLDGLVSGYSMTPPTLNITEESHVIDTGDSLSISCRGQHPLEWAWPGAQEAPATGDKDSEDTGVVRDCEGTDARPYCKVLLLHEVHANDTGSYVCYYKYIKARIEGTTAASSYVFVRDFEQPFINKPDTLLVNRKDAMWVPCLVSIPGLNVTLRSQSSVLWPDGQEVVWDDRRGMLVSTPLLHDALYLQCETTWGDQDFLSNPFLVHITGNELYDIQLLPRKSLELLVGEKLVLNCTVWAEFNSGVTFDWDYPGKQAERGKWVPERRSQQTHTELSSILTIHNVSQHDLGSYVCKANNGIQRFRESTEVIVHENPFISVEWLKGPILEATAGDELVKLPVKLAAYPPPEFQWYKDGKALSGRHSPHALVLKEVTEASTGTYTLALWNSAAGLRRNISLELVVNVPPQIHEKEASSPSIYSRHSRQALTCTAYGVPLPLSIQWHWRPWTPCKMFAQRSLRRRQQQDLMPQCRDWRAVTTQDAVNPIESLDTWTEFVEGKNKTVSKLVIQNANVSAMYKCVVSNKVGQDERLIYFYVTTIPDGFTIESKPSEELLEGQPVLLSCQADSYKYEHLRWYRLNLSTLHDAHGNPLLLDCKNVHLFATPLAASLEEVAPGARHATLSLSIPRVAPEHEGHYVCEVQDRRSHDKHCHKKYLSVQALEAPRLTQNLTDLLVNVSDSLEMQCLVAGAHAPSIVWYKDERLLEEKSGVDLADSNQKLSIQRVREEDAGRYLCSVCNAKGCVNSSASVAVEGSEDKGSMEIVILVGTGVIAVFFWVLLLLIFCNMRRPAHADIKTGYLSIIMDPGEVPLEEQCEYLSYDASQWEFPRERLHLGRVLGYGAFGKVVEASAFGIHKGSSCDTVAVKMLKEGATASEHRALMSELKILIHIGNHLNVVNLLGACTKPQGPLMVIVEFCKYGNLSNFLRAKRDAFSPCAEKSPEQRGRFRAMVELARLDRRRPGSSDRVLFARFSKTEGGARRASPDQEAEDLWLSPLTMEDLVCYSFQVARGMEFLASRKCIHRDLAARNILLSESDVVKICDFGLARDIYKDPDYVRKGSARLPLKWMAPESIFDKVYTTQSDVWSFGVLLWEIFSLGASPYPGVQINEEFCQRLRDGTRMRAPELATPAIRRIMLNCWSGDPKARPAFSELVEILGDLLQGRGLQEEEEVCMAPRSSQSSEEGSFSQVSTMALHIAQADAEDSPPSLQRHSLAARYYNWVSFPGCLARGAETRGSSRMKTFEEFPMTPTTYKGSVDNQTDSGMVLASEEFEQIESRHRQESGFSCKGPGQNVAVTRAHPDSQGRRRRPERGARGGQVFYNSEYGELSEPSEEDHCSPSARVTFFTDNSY

[17] = target: Vascular endothelial growth factor receptor 3 (Homo sapiens) (UniProt P35916); settings: at 1 µM
[18] = target: Macrophage colony-stimulating factor 1 receptor (Homo sapiens) (UniProt P07333); settings: at 0.1 µM
Chain of Macrophage colony-stimulating factor 1 receptor (Homo sapiens) (P07333 whole entry): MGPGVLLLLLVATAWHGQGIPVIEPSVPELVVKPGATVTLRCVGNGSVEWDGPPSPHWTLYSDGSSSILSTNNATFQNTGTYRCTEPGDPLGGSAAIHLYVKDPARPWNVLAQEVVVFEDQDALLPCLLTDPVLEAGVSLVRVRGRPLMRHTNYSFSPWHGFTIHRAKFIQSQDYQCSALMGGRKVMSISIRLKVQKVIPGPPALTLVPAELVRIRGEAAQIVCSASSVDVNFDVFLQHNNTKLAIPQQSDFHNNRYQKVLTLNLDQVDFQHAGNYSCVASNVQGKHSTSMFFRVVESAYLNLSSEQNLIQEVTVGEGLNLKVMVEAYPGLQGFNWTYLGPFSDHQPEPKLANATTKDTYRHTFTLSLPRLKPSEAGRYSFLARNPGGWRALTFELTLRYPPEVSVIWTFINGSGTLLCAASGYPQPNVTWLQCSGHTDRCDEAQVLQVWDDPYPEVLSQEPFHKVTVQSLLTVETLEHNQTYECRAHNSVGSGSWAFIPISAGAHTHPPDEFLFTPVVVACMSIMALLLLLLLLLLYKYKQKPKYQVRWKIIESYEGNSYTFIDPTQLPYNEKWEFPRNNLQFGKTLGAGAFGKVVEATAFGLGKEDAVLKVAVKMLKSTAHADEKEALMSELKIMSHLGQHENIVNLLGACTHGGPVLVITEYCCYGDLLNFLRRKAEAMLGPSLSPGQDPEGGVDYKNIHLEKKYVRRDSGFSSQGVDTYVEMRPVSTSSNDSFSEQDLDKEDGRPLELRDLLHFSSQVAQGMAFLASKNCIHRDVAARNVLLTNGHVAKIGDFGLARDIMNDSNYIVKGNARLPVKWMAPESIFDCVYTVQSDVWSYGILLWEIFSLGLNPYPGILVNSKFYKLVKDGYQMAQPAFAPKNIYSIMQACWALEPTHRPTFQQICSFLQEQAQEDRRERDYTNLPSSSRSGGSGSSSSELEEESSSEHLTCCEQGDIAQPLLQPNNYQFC

[19] = target: Macrophage colony-stimulating factor 1 receptor (Homo sapiens) (UniProt P07333); settings: at 1 µM
[20] = target: Tyrosine-protein kinase Fyn (Homo sapiens) (UniProt P06241); settings: at 0.1 µM
Chain of Tyrosine-protein kinase Fyn (Homo sapiens) (P06241 2-537 limits assumed): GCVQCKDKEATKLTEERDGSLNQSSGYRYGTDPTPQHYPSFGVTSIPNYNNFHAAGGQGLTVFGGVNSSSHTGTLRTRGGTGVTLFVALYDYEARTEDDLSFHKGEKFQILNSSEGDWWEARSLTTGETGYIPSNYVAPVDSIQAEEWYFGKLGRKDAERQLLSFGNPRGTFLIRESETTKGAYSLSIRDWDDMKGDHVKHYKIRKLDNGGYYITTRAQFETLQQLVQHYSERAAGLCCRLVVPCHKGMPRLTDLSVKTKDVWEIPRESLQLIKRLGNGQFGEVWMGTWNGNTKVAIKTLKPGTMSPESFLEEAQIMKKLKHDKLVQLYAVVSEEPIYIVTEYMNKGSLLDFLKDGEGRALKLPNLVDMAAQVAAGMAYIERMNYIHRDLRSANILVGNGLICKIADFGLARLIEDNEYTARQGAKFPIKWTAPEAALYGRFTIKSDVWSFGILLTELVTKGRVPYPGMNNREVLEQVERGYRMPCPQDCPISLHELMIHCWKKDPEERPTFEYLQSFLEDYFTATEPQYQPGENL

Structure (SMILES)	inhibition [1] [%]	inhibition [2] [%]	inhibition [3] [%]	inhibition [4] [%]	inhibition [5] [%]	inhibition [6] [%]	inhibition [7] [%]	inhibition [8] [%]	inhibition [9] [%]	inhibition [10] [%]	inhibition [11] [%]	inhibition [12] [%]	inhibition [13] [%]	inhibition [14] [%]	inhibition [15] [%]	inhibition [16] [%]	inhibition [17] [%]	inhibition [18] [%]	inhibition [19] [%]	inhibition [20] [%]
NC(=O)c1sc(-n2cnc3ccc(C(F)(F)F)cc32)cc1OCc1ccccc1Br	6.28	3	3.1	4.34	5.43	3.44	3.3	5.57	3.81	8.05	28.9	81.4	94.3	8.68	5.89	-1.7	3.99	0.91	3.49	2.36
CCCN1CCC(c2ccc(Nc3nc(Nc4cc(F)ccc4C(N)=O)c4cc[nH]c4n3)c(OC)c2)CC1	5.85	4.68	21.6	4.85	17.6	4.35	8.4	7.49	8.87	8.38	32.5	12.5	49.8	81.5	56	-1.93	2.22	34.3	81.5	3.91
CCn1c(-c2nonc2N)nc2cnc(Oc3cccc(NC(=O)c4ccc(N(C)C)cc4)c3)cc21	14.1	1.17	4.28	2.85	1.24	0.89	2.25	3.09	1.46	7.55	5.29	1.86	1.97	3.52	0.83	0.61	2.01	-0.02	0.23	1.66
Fc1cccc(COc2ccc(Nc3ncnc4sc(-c5ccco5)cc34)cc2Cl)c1	4.97	1.98	3.24	3.69	5.99	1.71	2.07	2.72	4.26	10.3	8.43	6.82	4.61	6.94	0.69	1.58	3.49	0.84	8.62	0.36
